Sampled rows, rich in hits. Any-hit rate of the full collection: about 3%.
ABHD5-PLIN5 inh – ABHD5-PLIN5 protein interaction inhibition; Split G. princeps luciferase complementation, luminescence, 4 h; inhibition, % at 4 µM; 360,000 compounds, 0.78% hits; Q00G26+Q8WTS1;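 active means inhibition above the mean inhibition across every tested compound plus 3 SD, cut at about 22% in these data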;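 further: 0% = DMSO only wells and the 100% control is not disclosed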
Target sequence (Q00G26 whole entry, looked up): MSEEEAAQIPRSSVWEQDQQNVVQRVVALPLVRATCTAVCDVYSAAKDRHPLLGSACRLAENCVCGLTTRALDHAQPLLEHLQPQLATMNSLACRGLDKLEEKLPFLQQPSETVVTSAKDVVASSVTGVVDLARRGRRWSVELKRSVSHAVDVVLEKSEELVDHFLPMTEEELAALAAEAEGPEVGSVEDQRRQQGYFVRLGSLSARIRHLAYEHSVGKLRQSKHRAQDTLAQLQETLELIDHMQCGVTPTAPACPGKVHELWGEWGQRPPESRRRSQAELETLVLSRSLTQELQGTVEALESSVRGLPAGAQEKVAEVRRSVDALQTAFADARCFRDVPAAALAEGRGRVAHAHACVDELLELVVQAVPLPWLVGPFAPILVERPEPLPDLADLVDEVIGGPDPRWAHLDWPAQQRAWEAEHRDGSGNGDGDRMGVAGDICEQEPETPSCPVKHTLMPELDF
Target sequence (Q8WTS1 whole entry, looked up): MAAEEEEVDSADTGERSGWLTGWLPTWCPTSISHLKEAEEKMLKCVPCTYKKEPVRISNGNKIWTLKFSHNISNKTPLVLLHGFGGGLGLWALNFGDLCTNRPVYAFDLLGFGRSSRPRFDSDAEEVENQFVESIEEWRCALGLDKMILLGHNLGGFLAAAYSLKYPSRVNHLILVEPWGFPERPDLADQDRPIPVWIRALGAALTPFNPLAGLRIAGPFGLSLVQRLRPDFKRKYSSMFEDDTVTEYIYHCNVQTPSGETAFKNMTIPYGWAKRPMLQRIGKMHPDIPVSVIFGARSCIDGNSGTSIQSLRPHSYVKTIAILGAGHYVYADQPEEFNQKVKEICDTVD
PAX8 inh HTS – inhibitors of PAX8 transcriptional activity in RMG-I cells. RMG-I TPO-luciferase reporter, SteadyGlo, 24 h. inhibition, % at 12.6 µM. 360,000 compounds, 1.2% hits. AID 652154;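 active means mean replicate inhibition at least 60% with every replicate also reaching 60%; inconclusive means only one of the two criteria is met; inactive means mean below 60% and not all replicates reaching 60%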;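 further: luciferase light reporting Pax8 driven TPO promoter activity; plate controls were median of neutral control wells for no effect and mitoxantrone controls for full effect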
Shn3 3UTR inh – inhibitors of Schnurri-3 3'UTR reporter in osteoblasts; Clone20 osteoblast Shn3 3'UTR firefly luciferase, 24 h; inhibition, % at 12.5 µM; 360,000 compounds, 0.52% hits; AID 588674;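 active means mean inhibition of at least 75% with every replicate also reaching 75%; inconclusive means mean inhibition at least 75% but some replicate below; inactive means mean inhibition below 75%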;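 further: 0% = median of neutral control wells and 100% = pilot-screen positive control compound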
EWS-Fli block – blocks EWS/Fli oncoprotein-driven transcription; A673 NR0B1-luciferase reporter, viability-normalised; inhibition, % at 12.6 µM; 350,000 compounds, 0.67% hits; AID 651661;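 active means mean inhibition of at least 50% after viability correction, with every replicate also passing that limit; inconclusive means mean reaches 50% but only one of two replicates passes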;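 further: firefly luciferase signal divided by Alamar Blue viability fluorescence both relative to DMSO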
MITF TRPM1 inh – reduces MITF-dependent TRPM1 promoter luciferase signal. SK-MEL-5 TRPM1 promoter luciferase, 24 h. inhibition, % at 12.5 µM. 330,000 compounds, 0.83% hits. AID 488899;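 active means mean inhibition across replicates of 60% or more, whatever share of single replicates reaches that level; inconclusive means some that reach 60%, reason not given; inactive means mean inhibition across replicates below 60%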
Peg3 prom inh-1 – reduces Peg3 promoter-driven luciferase expression in HeLa; inhibition, % at 20 µM; HeLa PEG-Prom luciferase reporter, luminescence, overnight; 360,000 compounds, 1.7% hits;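 active means inhibition of at least 50% at 20 µM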
Peg3 prom inh-2 – confirmation of Peg3 promoter inhibitors; AID 602417; inhibition, % at 20 µM; 1,300 compounds, 84% hits; HeLa PEG-Prom luciferase reporter, luminescence, overnight; shares compounds with Peg3 prom inh-1;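 active means at 20 µM dose, 40% or more inhibition averaged across four replicates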
* marks the source's active call; other numbers are inactive results; ? = inconclusive; / = no result given.

SMILES | ABHD5-PLIN5 inh | PAX8 inh HTS | Shn3 3UTR inh | EWS-Fli block | MITF TRPM1 inh | Peg3 prom inh-1 | Peg3 prom inh-2
Cc1cc(C)c2c(N)c3cccc(C)c3nc2n1 | 5.6 | -3.6 | -21.0 | -5.2 | 65.5* | 106.8* | 99.0*
COc1ccc(-c2nc3ccccc3s2)cc1O | 10.8 | 74.2* | 60.9 | / | 45.8 | 55.1* | 36.7
Cc1cc2cc(C)c3nnc(SCC(=O)Nc4ccc(S(=O)(=O)N5CCCCC5)cc4)n3c2cc1C | -0.8 | -12.3 | 27.3 | 24.4 | -5.5 | 68.6* | 4.8
C[C@H]1CN([C@@H](C)CO)C(=O)c2cc(NC(=O)Nc3ccccc3)ccc2O[C@H]1CN(C)Cc1ccc(Oc2ccccc2)cc1 | / | 7.5 | / | 1.2 | / | / | /
C[C@@H]1CN([C@@H](C)CO)C(=O)c2cc(NS(=O)(=O)c3cccs3)ccc2O[C@H]1CN(C)Cc1ccc(-c2ccccc2)cc1 | / | 32.7 | / | 3.0 | / | / | /
c1ccc(CCCNCCCn2cnc3c(OCc4ccccc4)ncnc32)cc1 | 3.3 | -4.5 | -0.5 | 16.5 | 77.9* | 56.1* | 83.3*
COc1ccc(NS(=O)(=O)c2ccc3ccccc3c2)c2ncccc12 | 8.3 | 55.2 | 81.0 | 37.1 | 33.3 | 51.0* | 51.6*
COc1cccc(/C=N/NC(=O)c2c(-c3ccccc3)noc2C)c1O | 1.9 | / | 88.3* | / | 47.2 | 55.2* | 56.2*
O=[N+]([O-])c1nn(-c2ccc3c(c2)OCCO3)n(O)c1=Nc1ccc(Cl)cc1 | 1.4 | / | 47.2 | 16.1 | 63.7* | 71.9* | 74.3*
CC(C)C#Cc1ccc2c(c1)O[C@@H](CN(C)C(=O)Cc1ccccn1)[C@@H](C)CN([C@H](C)CO)S2(=O)=O | / | / | / | 3.0 | / | / | /
CN[C@H]1C[C@H]2c3[nH]c4ccc(-c5cccc(C)c5)cc4c3CCN2C[C@H]1[C@H](C)O | 18.7 | 23.4 | -29.9 | 14.7 | / | 89.8* | 98.0*
C/C=C/c1ccc2c(c1)O[C@@H](CN(C)Cc1ccc(F)cc1)[C@H](C)CN([C@H](C)CO)S2(=O)=O | / | / | / | 37.3 | / | / | /
CC(C)c1ccc(-c2nc3ccccc3s2)cc1 | -2.3 | 87.9* | 88.0* | 88.9* | 92.1* | 72.1* | 83.1*
CC(/C=N\Nc1nnc2c(n1)[nH]c1c(C)cccc12)=C\c1ccco1 | 5.5 | / | 6.6 | 32.6 | 20.7 | 64.8* | 14.3
Fc1ccc2c(c1)Sc1ccc(Cl)cc1CC2N1CCN(CCC2OCCO2)CC1 (stereo not given) | 12.4 | -12.4 | -9.7 | 11.9 | 2.1 | 27.9 | /
CCC(C)(C)c1ccc(Oc2ccc(N)cc2)cc1 | -7.0 | ? | 88.2* | 65.2* | 97.8* | 72.0* | 90.7*
CCCCN(C)C(=O)c1ccc(Nc2nc(C(N)CCc3ccccc3)cs2)nc1 (stereo not given) | 8.4 | -6.3 | 15.6 | -0.6 | / | 60.7* | 82.9*
O=c1c2c3c(sc2nc(N2CCNCC2)n1CCc1ccccc1)CCCCC3 | -0.2 | 9.5 | 13.6 | 19.1 | 68.8* | 105.4* | 96.0*
Cc1cc(C)nc(NC(=O)CCCC(=O)O)c1 | -1.1 | / | -29.1 | / | 1.3 | 14.8 | /
CNc1ccc(/C=C(\C#N)c2ccccn2)cc1[N+](=O)[O-] | -4.2 | -109.6 | -39.7 | -112.2 | -77.8 | -186.7 | /
Cc1noc(C)c1NC(=O)Nc1ccc2c(c1)CC(=O)N([C@H](C)CO)C[C@@H](C)[C@@H](CN(C)S(C)(=O)=O)O2 | / | 6.6 | / | -7.8 | / | / | /
CN(C)S(=O)(=O)c1cccc(NC(=O)CSc2cccc3cccnc23)c1 | -10.2 | 17.4 | 12.6 | 41.5 | 28.4 | 101.7* | 92.9*
CNCC[C@H](Oc1cccc2ccccc12)c1cccs1 | 12.7 | 16.2 | -18.9 | 6.3 | 7.2 | 90.3* | 91.6*
CN(C)S(=O)(=O)c1ccc(-c2csc(N/N=C/c3ccc(O)cc3)n2)cc1 | 10.7 | 30.2 | 26.8 | 55.8* | 72.2* | 96.0* | 98.5*
COc1cccc(NC(=O)C[C@H]2CC[C@H]3[C@@H](COc4ccc(NC(=O)c5ccccc5F)cc4C(=O)N3C)O2)c1 | / | / | / | 2.2 | / | / | /
SMILES | ABHD5-PLIN5 inh | PAX8 inh HTS | Shn3 3UTR inh | EWS-Fli block | MITF TRPM1 inh | Peg3 prom inh-1 | Peg3 prom inh-2
C[C@H]1CN([C@@H](C)CO)C(=O)c2cc(C3=CCCCC3)cnc2O[C@H]1CN(C)C(=O)CN1CCOCC1 | / | / | / | -12.1 | / | / | /
CCN(CC)CCNC(=O)c1ccc(NC(=O)c2cccc(S(=O)(=O)N(C)C3CCCCC3)c2)cc1 | 5.7 | 6.4 | 7.0 | 2.7 | 73.2* | 82.6* | 89.1*
COc1ccc2c3c([nH]c2c1)[C@H](CO)N(C(C)=O)CC31CN(S(=O)(=O)c2ccccc2)C1 | / | / | / | -10.0 | / | / | /
FC(F)Sc1ccc(NC(=S)NC(c2ccccc2)c2ccccc2)cc1 | -12.5 | 1.7 | 57.1 | 38.1 | 32.4 | 52.8* | 95.2*
COc1cccc(/C=C2/Sc3ccc(C(=O)NCCCN4CCCC4)cc3NC2=O)c1 | 17.6 | 13.4 | -9.3 | 49.4 | 54.9 | 78.1* | 93.6*
COc1cc(C2c3c(oc4ccccc4c3=O)C(=O)N2Cc2ccco2)ccc1O (stereo not given) | 5.8 | / | 2.3 | / | -4.7 | 5.2 | /
CCOC(=O)c1c(NC(C)=O)sc2c(OCC(O)CNC(C)(C)C)c(Br)ccc12 (stereo not given) | 6.6 | 32.4 | -21.3 | / | 71.9* | 108.1* | 98.6*
Cc1c(NS(=O)(=O)c2cccs2)cccc1-c1nc2cccnc2s1 | -0.9 | -34.0 | 3.2 | -20.1 | -2.5 | -53.4 | /
C[C@@H]1CCCCO[C@@H](CN(C)C(=O)Nc2ccccc2)[C@@H](C)CN([C@@H](C)CO)C(=O)c2cc(NC(=O)C3CCCCC3)ccc2O1 | / | 5.0 | / | -17.8 | / | / | /
O=S(=O)(Nc1cccc2cccnc12)c1ccccc1 | -4.5 | 105.4* | 78.8 | 70.5* | 89.5* | 102.6* | 99.5*
CCNc1nc(N)nc(-c2cc(Cl)ccc2O)n1 | 1.1 | / | -113.2 | / | -34.4 | 100.6* | -22.9
Cc1ccc(S(=O)(=O)Nc2cccc3cccnc23)c([N+](=O)[O-])c1 | 6.2 | 71.0* | 47.1 | 6.6 | 88.4* | 103.2* | 95.5*
Cc1nnc(-c2ccc(Oc3ccc(Cl)cc3)c([N+](=O)[O-])c2)o1 | -8.1 | -3.3 | 5.0 | 11.0 | 19.3 | 10.9 | /
OCC1OC(n2ccc3c(NO)ncnc32)C(O)C1O (stereo not given) | 1.0 | / | 99.1* | 49.0 | 95.2* | 100.2* | 97.8*
CCOC(=O)c1sc(NC(=O)c2cncc(Br)c2)nc1C | / | / | / | -53.2 | / | / | /
CC(=O)Nc1ccc2c(c1)C(=O)N(C)[C@@H]1CC[C@@H](CC(=O)NCCCN3CCOCC3)O[C@@H]1CO2 | / | 14.4 | / | -20.6 | / | / | /
CCOC(=O)c1c(C)oc2c(F)c(F)c(F)c(F)c2c1=O | -0.9 | / | -15.7 | / | 99.8* | 104.7* | 99.4*
N#Cc1cccc(-c2ccc(C3[C@@H]4CN(C(=O)C5CCOCC5)C[C@H]3N4)cc2)c1 (stereo not given in full) | / | -3.1 | / | -5.1 | / | / | /
O=C(c1cn(-c2ccccc2)nc1-c1cccs1)N1CCOCC1 | 6.2 | / | 6.7 | / | 2.8 | -4.5 | /
